The source of these data is PubChem BioAssay AID1259343 (VanderVen Lab, College of Veterinary Medicine, Cornell …, 2017).

The structures appear in SMILES notation. Out of some 6,200 compounds screened, about 2,900 (47%) were called active. Cut-off read from the data, not from the text of the source: active = inhibition above about 50%; inactive = the rest. The set was probably picked from earlier hits. The list shows a part of the results.

This assay can be described thus: Mycobacterium tuberculosis growth inhibition, primary screen (AID 1259343). The conditions noted are these: inhibition: at 10 µM, active compounds read high; outcome: 10 uM.
`CC(NC(=O)c1ccccc1F)c1ccc2c(c1)OCCO2` (stereo unspecified): the inhibition is 36.9% (inactive).
Take `COC(=O)c1sc(NC(=O)CCCl)c(C(=O)OC)c1C`: the inhibition is 101% (active).
The result for `CC(=NNC(N)=S)c1ccc(C)cc1` reads 76.6% (active).
To `Cc1cc(C2=NNC(=NC3CC3)SC2)c(C)n1-c1ccccc1F` belongs 95.9% (active).
The result for `CCS(=O)(=O)N1CCc2cc(-c3csc(-c4ccc(O)cc4)n3)ccc21` reads 11.5% (inactive).
Turning to `O=C(NC1CCCCC1)c1cnccn1`, the inhibition is 47.9% (inactive).
The result for `COc1c(C)cc(C(=O)C2CCCN(Cc3cnc(SC)nc3)C2)cc1C` (stereo unspecified) reads 47.7% (inactive).
In the case of `Fc1ccccc1CNCC1(c2ccnc(-c3ccc(Cl)cc3)c2)CC1`, the inhibition is 44% (inactive).
To `CCCCCCC1C(C#N)=C(N)SC(N)=C1C#N` belongs 24.4% (inactive); to `CCc1cc(=O)[nH]c(-n2nc(C)cc2NC(=O)c2ccco2)n1`, 100% (active); to `C=CCn1c(SCC(=O)NC(=O)NC)nnc1-c1ccncc1`, -1.24% (inactive).
For `CC(C)c1cc2c(c(O)c1O)[C@@]1(C(=O)O)CCCC(C)(C)C1CC2` (stereo partly specified), the inhibition is 48.2% (inactive).
For the molecule `Nc1ccc(-c2nc(-c3ccccc3)c3cc(N)ccc3n2)cc1`, the inhibition was 29.6% (inactive).
For the molecule `CCOc1c(Br)cc(C=CC(=O)c2ccc(OC)cc2)cc1OC`, the inhibition was 14.3% (inactive).
With `CCCCOc1c(I)cc(CNCCN(C)C)cc1OCC`, the inhibition is -1.94% (inactive).
To `O=S(=O)(Nc1cc(Cl)cc(Cl)c1)c1cc(Cl)ccc1Cl` belongs 56.9% (active); to `O=C(CCl)N1CCN(c2ccccc2F)CC1`, 97.1% (active).
To `CC1CCc2c(nc3sc4c(c3c2N)CCCC4)C1` (stereo unspecified) belongs 32.6% (inactive); to `C=CC(=O)Nc1cccc(Sc2nc(Nc3ccc(N4CCN(C)CC4)cc3)ncc2Cl)c1`, 33.2% (inactive).
Take `N#CC(c1ccc(Cl)cc1Cl)c1cnnc2ccccc12` (stereo unspecified): the inhibition was -8.73% (inactive).
Take `Clc1ccccc1Cc1noc(CN2CCN(Cc3ccccc3)CC2)n1`: the inhibition is 51.2% (active).
On to `CC(C)CNC(=O)CSc1n[nH]c(/C=C/c2ccc(F)cc2)n1`, for which the inhibition was 87% (active).
For `NC(=O)c1ccc(CSCc2cccc(F)c2)cc1`, the inhibition was 19.5% (inactive).
The result for `c1nc(Nc2ccc3c(c2)OCCO3)c2c3c(sc2n1)CCCC3` reads -26.9% (inactive); that for `CC1CC(C)(C)CC2(C1)NC(=O)N(c1ccccc1)N2` (stereo unspecified), 86.8% (active).
Regarding `CC1CCCC(NC(=O)c2cncc(Br)c2)C1` (stereo unspecified), the inhibition is -31% (inactive).
On to `CC(C)(C)N=C1NN=C(c2c[nH]c3ccccc23)CS1`, for which the inhibition was -10% (inactive).
To `COCCn1c(SC(C)C)nc2ccc(Br)cc2c1=O` belongs -18.7% (inactive).
As for `CCN(C(=O)c1cccc(Br)c1C)c1ccccc1`, the inhibition is -6.9% (inactive).
In the case of `O=S(=O)(NC1CCCCCC1)c1ccc(Cl)cc1`, the inhibition was 76.5% (active).
With `Fc1ccc(-n2nnc3c(SCc4cccc(F)c4)ncnc32)cc1`, the inhibition was -31.5% (inactive).
The result for `Cc1cc(NC(=O)CSc2ccc(-c3ccc(C)c(C)c3)nn2)no1` reads 33.5% (inactive); that for `Nc1nc(-c2ccc(Cl)s2)cs1`, 86.7% (active).
Turning to `Cc1cc(C)cc(Oc2cc(-n3nc(C)cc3C)ncn2)c1`, the inhibition is 65.7% (active).
To `O=C(CSc1nn(-c2ccc(F)cc2)c(=S)s1)Nc1cc(F)ccc1F` belongs -1.19% (inactive).
With `O=C(CC1C[C@@H]2CC[C@H]1C2)N1CCc2c(cnn2-c2ccccn2)C1` (stereo partly specified), the inhibition was 49.8% (inactive).
To `CCCc1cc(NC)n2nc(C)c(-c3ccccc3)c2n1` belongs 95.4% (active); to `COc1cccc(-c2cc3c(Nc4ccc5c(c4)OCO5)nccc3n2C)c1`, 85.6% (active).
On to `Cn1c(=S)[nH]c2scc(-c3cccs3)c2c1=O`, for which the inhibition was -21.9% (inactive).
As for `CCOC(=O)CNC(=O)CSc1ncnc2c1nnn2Cc1ccccc1`, the inhibition is -26.6% (inactive).
The result for `O=C(Nc1ccc(Oc2ccccc2)nc1)C1CCN(C(=O)c2cccs2)CC1` reads 77.1% (active).
Consider `Oc1ccccc1CN1CCCC(Nc2cccc(F)c2)C1` (stereo unspecified), for which the inhibition is 72.9% (active).
For `O=C(c1ccc(-c2ccc(O)cc2)nc1)N1CCC(CCc2ccccc2)CC1`, the inhibition is 83.7% (active).
For the molecule `Cn1cnnc1SCC(=O)Nc1ccc2c(c1)CCC2`, the inhibition is -17.5% (inactive).
Turning to `Cc1csc2nc(O)c(C(=O)NCc3ccc(F)cc3)c(=O)n12`, the inhibition is 74.4% (active).
For `Cc1noc(C)c1CCC(=O)Nc1ccc2oc3ccccc3c2c1`, the inhibition is 25.6% (inactive).
In the case of `CC(C)CCNC(=O)c1ncc(Cl)c(Cl)c1Cl`, the inhibition was 81.3% (active).
The result for `CS(=O)(=O)Nc1ccc(/C=C/C(=O)NCCc2cccc(F)c2)cc1` reads 52.3% (active).
As for `COc1cccc(C=NNC(=O)c2cc(-c3ccc(Cl)s3)[nH]n2)c1`, the inhibition was 68% (active).
The result for `Cc1ccc(-n2cc(CN(C)Cc3cccnc3)c(-c3ccc(F)cc3)n2)cc1` reads 46.4% (inactive); that for `Cc1ccc(-c2nc(N3CCN(CCO)CC3)ncc2-c2ccccc2C)cc1`, -0.32% (inactive); that for `CC(C)c1ncc(CN2CCCC(CCc3cccc(C(F)(F)F)c3)C2)cn1` (stereo unspecified), 93.2% (active).
For the molecule `C=CCSc1nnc(NC(=O)c2cc(Br)ccc2Cl)s1`, the inhibition is 9.41% (inactive).
For the molecule `CCOc1cccc(OCCCOc2ccc([N+](=O)[O-])cc2)c1`, the inhibition is 86% (active).
The result for `C[C@@H]1[C@H]2C[C@@H](C[C@H]1NC(=O)c1ccc(Nc3cccc(C(F)(F)F)c3)nc1)C2(C)C` reads 6.48% (inactive); that for `O=C(CCn1cncn1)Nc1ccc2c(c1)CCC2`, 87.1% (active); that for `CCCN(C)C(=O)c1ccc2c(c1)C(=O)N(c1ccc(OCC)cc1)C2=O`, 21.7% (inactive).
The result for `COc1cccc(CNC(=O)N(C)Cc2ccc(C(C)C)cc2)c1` reads 85.7% (active); that for `O=C(c1cc(Br)c[nH]1)N1CCC(Nc2ccc(F)cc2)CC1`, 1.55% (inactive).
The result for `C(=NC1=NN(c2ccccc2)CC1)c1ccccc1` reads 54% (active).
On to `Cc1ccc(NCCOc2ccccc2F)cc1-n1cnnn1`, for which the inhibition is 54.8% (active).
The result for `CC(C)c1cccc(OCCOc2cccc3cccnc23)c1` reads 58.4% (active); that for `Cc1ccc(C)c(OCCN(C)Cc2nc3ccccc3n2C)c1`, 83.1% (active).
The result for `COc1ccccc1C(=O)Nc1nnc(CC(C)C)s1` reads 21.6% (inactive); that for `Cc1ccc2nc3sc(C(=O)O)cc3cc2c1`, 7.83% (inactive); that for `Cc1cccc(-c2ccc(NC(=O)C3CCN(C(=O)CCc4ccncc4)CC3)cc2)c1`, 85% (active).
The result for `CCOC(=O)CSc1ccc(NC(=O)c2ccc(C)cc2)nn1` reads 93.7% (active); that for `Cc1ccc(C)n1-c1ccsc1C(=O)NC1CCCC1`, 39.9% (inactive); that for `Cc1ccc(C)c(N2CCN(C(=O)c3ccc4c(=O)nc5c(-c6ccccc6)n[nH]n5c4c3)CC2)c1`, 46.6% (inactive).
In the case of `CN(C)c1ccc(C(=C2C=CC(=[N+](C)C)C=C2)c2ccc(N(C)C)cc2)cc1`, the inhibition was 59.1% (active).
Consider `CCc1cc(=O)[nH]c(-n2nc(C)cc2NC(=O)C(C)(C)Oc2ccc(Cl)cc2)n1`, for which the inhibition is -31% (inactive).
For the molecule `CCN(CC)c1ccc(CN(C)S(=O)(=O)c2ccc(F)cc2)cc1`, the inhibition was 33.5% (inactive).
The result for `COc1ccc(NC(=O)CSc2n[nH]c(C3CC3)n2)cc1` reads 78.8% (active).
With `Cc1cccc(C(=O)Nc2cc(C3CC3)nn2-c2nc(C)cc(=O)[nH]2)c1`, the inhibition is 100% (active).
Consider `COc1cc2c(=O)[nH]c(-c3ccccn3)nc2cc1OC(F)F`, for which the inhibition was 43.2% (inactive).
On to `CC(C)c1ccc(NC=C2C(=O)OC(C)(C)OC2=O)cc1`, for which the inhibition was 85.2% (active).
For `CCN(Cc1cccc(C(N)=O)c1)c1ccccc1C`, the inhibition is 27.3% (inactive).
In the case of `CSc1ccc(-c2nc(CN3CCN(c4cnccn4)CC3)c(C)o2)cc1`, the inhibition entry is “inactive”.
With `O=S(=O)(/C=C/c1ccccc1)NC12CC3CC(CC(C3)C1)C2`, the inhibition was -12.7% (inactive).
Consider `CNC(=O)c1cnc(/C=C/C2=Cc3cc(Cl)ccc3OC2)s1`, for which the inhibition is 11.2% (inactive).
To `Cc1cc(C)c(Cn2ccnc2CN(C(=O)c2ccc(F)cc2)C2CC2)c(C)c1` belongs 51.5% (active); to `CNc1snc(C)c1C(=O)OCc1ccc(-n2cccn2)cc1`, 50.2% (active).
The result for `CC(=NOCc1cccc(CON=C(C)c2ccccc2)c1)c1ccccc1` reads 86.9% (active); that for `O=C(CC12CC3CC(CC(C3)C1)C2)N=C1N=C2C=CC=CN2Cc2ccccc21`, -15.7% (inactive).
The result for `CC(C)NC(=O)NC(=O)COC(=O)C1CC1` reads 23.7% (inactive); that for `CCOC(=O)N1CCN(S(=O)(=O)CCCOc2ccc3c(c2)OCO3)CC1`, 32.5% (inactive); that for `O=C1CCC(C(=O)N(Cc2ccc(F)cc2)c2nc(-c3ccccc3)cs2)=NN1`, 64.5% (active).
In the case of `Cc1ccccc1Cn1c(C)c(C(=O)NCc2ccccc2C(F)(F)F)sc1=O`, the inhibition was 65.1% (active).
For `CC1Sc2ccc(C(=O)N(C)Cc3cccc(Cl)c3)cc2NC1=O` (stereo unspecified), the inhibition is 30.6% (inactive).
To `CCCc1cc(=O)[nH]c(-n2nc(C)cc2NC(=O)c2ccco2)n1` belongs 100% (active).
To `CC(C)c1cc(=O)[nH]c(-n2nc(-c3cccs3)cc2NC(=O)CCc2ccccc2)n1` belongs 19.2% (inactive); to `O=C(Nc1nccs1)C1CCN(c2ccc(C(F)(F)F)cn2)CC1`, 18.4% (inactive).
`COC(=O)CSc1ncnc2c1nnn2Cc1ccc(F)cc1`: the inhibition was -38.1% (inactive).
To `CN(Cc1ccc(Br)s1)Cn1ncc2c([nH]c3ccccc32)c1=O` belongs -13.5% (inactive); to `O=[N+]([O-])c1ccc(NS(=O)(=O)Cc2ccccc2)cc1`, 73.9% (active).
With `C(=NC1=NN(c2ccccc2)CC1)N1CCCCCC1`, the inhibition was -7.42% (inactive).
The result for `O=C(c1csc(-c2cccnc2)n1)N1CCOC(c2ccc(Cl)cc2)C1` (stereo unspecified) reads 61% (active); that for `CCCc1nc(-c2ccc(S(N)(=O)=O)cc2)cs1`, -6.09% (inactive); that for `O=C(Cc1cc(-c2cc3ccccc3o2)on1)Nc1cccc(F)c1`, 38.6% (inactive).
To `Cc1ccc(COc2ccc3c(C4CC4)noc3n2)cc1` belongs 46.7% (inactive); to `O=C(NCCNc1ncc(C(F)(F)F)cc1Cl)C1Cc2ccccc2S1` (stereo unspecified), 46.4% (inactive); to `O=C(Cc1cc(-c2ccc(F)cc2F)on1)NCCC1=CCCCC1`, 85.6% (active).
The result for `Cc1ccc(OCc2cc(C(=O)N3CCC(C(=O)c4ccccc4)CC3)no2)cn1` reads “inactive”.
With `O=S(=O)(Nc1cccc(F)c1)c1cc(Br)ccc1Br`, the inhibition is 29.6% (inactive).
`COc1ccccc1C=CC(=O)c1ccc(Cl)cc1`: the inhibition is 46.9% (inactive).
The result for `NC(Cc1ccccc1)c1csc(Nc2nncc3ccccc23)n1` (stereo unspecified) reads 89.8% (active).
